Assay results from PubChem BioAssay (EPA / NIEHS).
Results filed as inconclusive are left out. Calls of active or inactive are those of the source. Rule for the calls, unless noted: active = hit-call score of the fitted dose curve at least 0.9, where 1 is the maximum; inconclusive = response in the unintended direction; inactive = score below 0.9.

Key:
[1] = ATG_TAL_CIS: Attagene CIS-FACTORIAL HepG2 Assay for human TAL Basal Promoter (AID 2282966; active = hit-call score of the fitted dose curve at least 0.9, where 1 is the maximum; inactive = score below 0.9;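 note: background control endpoint measuring basal TAL promoter reporter mRNA not a specific factor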); conditions: HepG2 Attagene cis-factorial TAL promoter reporter; actives raise or lower the signal
Procedure, shortened: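 Human hepatoma HepG2 cells, transfected with promoter-regulated reporter units, were treated 24 h. Reporter transcript levels, measured through RT-PCR and capillary electrophoresis, were fitted for gain or loss relative to DMSO.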

[2] = ATG_TGFb_CIS: Attagene CIS-FACTORIAL HepG2 Assay for human Transforming Growth Factor (TGF) (AID 2282967; active = hit-call score of the fitted dose curve at least 0.9, where 1 is the maximum; inactive = score below 0.9); conditions: HepG2 Attagene CIS TGFb reporter, mRNA transcription; actives raise or lower the signal
Procedure, shortened: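 Multiplexed cis-reporter HepG2 system, 24 h treatment; mRNA induction read by fluorescence after RT-PCR and CE; DMSO negative control, bidirectional curve fitting.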

[3] = ATG_VDRE_CIS: Attagene CIS-FACTORIAL HepG2 Assay for human Vitamin D Receptor Element (VDRE) (AID 2282968; active = hit-call score of the fitted dose curve at least 0.9, where 1 is the maximum; inactive = score below 0.9); conditions: HepG2 VDRE cis-reporter transcription, actives raise or lower the signal
Procedure, shortened: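 Transfected HepG2 reporter cells, chemical treatment 24 h. RNA isolated, cDNA amplified with reporter-specific primers, products analysed by capillary electrophoresis. Endpoint fitted in both directions versus DMSO.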

[4] = target: X-box-binding protein 1 (Homo sapiens) (UniProt P17861); experiment: ATG_Xbp1_CIS: Attagene CIS-FACTORIAL HepG2 Assay for human X-box Binding Protein 1 (XBP1) (AID 2282972; active = hit-call score of the fitted dose curve at least 0.9, where 1 is the maximum; inactive = score below 0.9); conditions: HepG2 XBP1 cis-element reporter, Attagene multiplex; actives raise or lower the signal
Sequence of X-box-binding protein 1 (Homo sapiens) (P17861 whole entry, looked up): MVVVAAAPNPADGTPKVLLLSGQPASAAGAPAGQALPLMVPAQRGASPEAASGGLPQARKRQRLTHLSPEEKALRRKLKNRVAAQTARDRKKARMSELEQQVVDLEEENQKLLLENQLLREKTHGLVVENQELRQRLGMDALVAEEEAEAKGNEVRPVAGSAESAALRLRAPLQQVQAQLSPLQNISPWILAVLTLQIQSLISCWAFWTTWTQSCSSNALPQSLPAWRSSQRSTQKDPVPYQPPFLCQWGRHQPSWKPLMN
Procedure, shortened: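 Multiplexed cis-reporter readout in transfected HepG2 liver cells. Exposure lasted 24 hours. Activity in either direction was fitted against DMSO as negative control and baseline.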

[5] = target: Glucocorticoid receptor (Homo sapiens) (UniProt P04150); experiment: ATG_GR_TRANS: Attagene TRANS-FACTORIAL HepG2 Assay for human Glucocorticoid Receptor (GR) (AID 2282978); conditions: HepG2 Attagene TRANS GR reporter, mRNA transcription;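 note: activators score as hits since higher reporter transcript over DMSO is fitted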
Sequence of Glucocorticoid receptor (Homo sapiens) (P04150 whole entry, looked up, the tested form may be a part): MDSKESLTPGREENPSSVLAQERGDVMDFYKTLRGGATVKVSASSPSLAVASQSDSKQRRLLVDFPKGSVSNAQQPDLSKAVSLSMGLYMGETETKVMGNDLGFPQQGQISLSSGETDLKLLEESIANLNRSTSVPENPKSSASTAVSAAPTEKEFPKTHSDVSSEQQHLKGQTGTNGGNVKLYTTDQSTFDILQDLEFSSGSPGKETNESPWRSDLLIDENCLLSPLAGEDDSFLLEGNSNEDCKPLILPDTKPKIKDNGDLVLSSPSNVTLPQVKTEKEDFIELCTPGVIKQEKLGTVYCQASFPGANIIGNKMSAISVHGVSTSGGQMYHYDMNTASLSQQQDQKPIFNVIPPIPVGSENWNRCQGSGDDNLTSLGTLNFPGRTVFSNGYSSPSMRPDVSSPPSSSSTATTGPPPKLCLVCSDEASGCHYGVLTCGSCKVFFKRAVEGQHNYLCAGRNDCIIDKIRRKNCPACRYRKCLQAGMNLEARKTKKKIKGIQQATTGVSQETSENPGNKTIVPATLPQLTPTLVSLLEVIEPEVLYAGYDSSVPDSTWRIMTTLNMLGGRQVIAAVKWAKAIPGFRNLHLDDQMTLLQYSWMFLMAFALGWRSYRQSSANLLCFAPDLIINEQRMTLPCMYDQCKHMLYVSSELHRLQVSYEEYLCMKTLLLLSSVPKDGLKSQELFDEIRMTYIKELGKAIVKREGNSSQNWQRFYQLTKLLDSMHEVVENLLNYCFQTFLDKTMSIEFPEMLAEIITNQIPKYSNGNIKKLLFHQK
Procedure, shortened: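 Readout is reporter transcript from a chimeric GR-Gal4 acting on GAL4-UAS in transfected human HepG2 liver cells after 24 h exposure, quantified by RT-PCR and capillary electrophoresis. Activation fitted upward against DMSO.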

[6] = target: Bile acid receptor (Homo sapiens) (UniProt Q96RI1); experiment: ATG_FXR_TRANS: Attagene TRANS-FACTORIAL HepG2 Assay for Farnesoid X Receptor (FXR) (AID 2282979); conditions: HepG2 Attagene TRANS FXR-GAL4 reporter transcription;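 note: hits raise reporter mRNA above DMSO so AC50 marks FXR activation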
Sequence of Bile acid receptor (Homo sapiens) (Q96RI1 whole entry, looked up, the tested form may be a part): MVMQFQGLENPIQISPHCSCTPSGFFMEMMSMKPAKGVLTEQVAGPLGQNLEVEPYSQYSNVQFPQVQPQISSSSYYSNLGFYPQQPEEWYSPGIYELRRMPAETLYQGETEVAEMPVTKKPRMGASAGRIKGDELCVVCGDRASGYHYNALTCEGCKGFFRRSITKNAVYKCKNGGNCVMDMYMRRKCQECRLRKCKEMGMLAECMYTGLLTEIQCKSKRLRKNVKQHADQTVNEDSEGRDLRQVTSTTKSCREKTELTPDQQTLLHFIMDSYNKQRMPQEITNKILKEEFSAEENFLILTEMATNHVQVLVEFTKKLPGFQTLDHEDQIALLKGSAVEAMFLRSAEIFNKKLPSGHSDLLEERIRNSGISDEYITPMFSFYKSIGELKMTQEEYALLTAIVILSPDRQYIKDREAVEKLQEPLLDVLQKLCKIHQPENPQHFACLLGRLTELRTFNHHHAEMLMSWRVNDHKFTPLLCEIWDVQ
Procedure, shortened: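 After 24 h chemical treatment of transfected HepG2 cells, GAL4-UAS reporter transcripts driven by an exogenous FXR-GAL4 fusion were measured by RT-PCR and capillary electrophoresis. Increases over DMSO were fitted.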

[7] = target: Oxysterols receptor LXR-alpha (Homo sapiens) (UniProt Q13133); experiment: ATG_LXRa_TRANS: Attagene TRANS-FACTORIAL HepG2 Assay for human Liver X Receptor alpha (LXRa) (AID 2282980); conditions: HepG2 Attagene TRANS reporter, LXRa transactivation
Sequence of Oxysterols receptor LXR-alpha (Homo sapiens) (Q13133 whole entry, looked up, the tested form may be a part): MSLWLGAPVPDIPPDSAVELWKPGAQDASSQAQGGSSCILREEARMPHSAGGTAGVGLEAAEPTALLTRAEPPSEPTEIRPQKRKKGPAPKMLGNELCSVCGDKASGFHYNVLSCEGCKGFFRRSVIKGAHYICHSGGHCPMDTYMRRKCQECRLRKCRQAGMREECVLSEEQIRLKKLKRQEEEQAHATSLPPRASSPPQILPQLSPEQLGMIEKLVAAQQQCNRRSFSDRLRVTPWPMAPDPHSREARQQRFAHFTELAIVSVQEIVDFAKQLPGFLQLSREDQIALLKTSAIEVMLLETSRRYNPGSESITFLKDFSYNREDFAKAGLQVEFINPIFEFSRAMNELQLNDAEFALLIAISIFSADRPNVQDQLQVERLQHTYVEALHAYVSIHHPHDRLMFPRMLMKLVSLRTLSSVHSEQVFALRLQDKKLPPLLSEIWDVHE
Procedure, shortened: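 In this multiplexed TRANS system, compounds act on HepG2 cells carrying GAL4-UAS reporter units and a receptor-GAL4 fusion for 24 h. Induced reporter RNA is amplified, fluorescently labelled and sized by capillary electrophoresis, with DMSO as baseline.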

[8] = target: Oxysterols receptor LXR-beta (Homo sapiens) (UniProt P55055); experiment: ATG_LXRb_TRANS: Attagene TRANS-FACTORIAL HepG2 Assay for human Liver X Receptor beta (LXRb) (AID 2282981); conditions: HepG2 Attagene TRANS GAL4-LXRb reporter, mRNA
Sequence of Oxysterols receptor LXR-beta (Homo sapiens) (P55055 whole entry, looked up, the tested form may be a part): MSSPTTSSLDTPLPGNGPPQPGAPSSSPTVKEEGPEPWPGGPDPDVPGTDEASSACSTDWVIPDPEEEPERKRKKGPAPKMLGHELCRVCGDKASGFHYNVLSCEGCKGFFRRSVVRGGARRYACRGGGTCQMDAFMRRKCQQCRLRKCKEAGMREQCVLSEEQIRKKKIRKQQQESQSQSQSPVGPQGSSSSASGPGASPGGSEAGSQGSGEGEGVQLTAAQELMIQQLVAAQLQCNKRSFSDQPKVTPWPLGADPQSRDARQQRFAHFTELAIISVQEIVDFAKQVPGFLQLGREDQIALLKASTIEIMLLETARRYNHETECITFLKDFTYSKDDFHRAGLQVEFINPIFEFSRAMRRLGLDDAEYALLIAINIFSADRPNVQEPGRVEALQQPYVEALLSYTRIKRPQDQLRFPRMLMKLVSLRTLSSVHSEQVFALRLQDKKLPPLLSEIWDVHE
Procedure, shortened: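 Liver-derived HepG2 cells transfected with Gal4-responsive reporters were dosed for 24 h. Activation was scored as rise in reporter mRNA, by RT-PCR and capillary electrophoresis, above DMSO baseline.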

[9] = target: Hepatocyte nuclear factor 4-alpha (Homo sapiens) (UniProt P41235); experiment: ATG_HNF4a_TRANS: Attagene TRANS-FACTORIAL HepG2 Assay for human Hepatocyte Nuclear Factor 4 alpha (HNF4a) (AID 2282982); conditions: HepG2 HNF4a transactivation reporter, mRNA readout
Sequence of Hepatocyte nuclear factor 4-alpha (Homo sapiens) (P41235 whole entry, looked up, the tested form may be a part): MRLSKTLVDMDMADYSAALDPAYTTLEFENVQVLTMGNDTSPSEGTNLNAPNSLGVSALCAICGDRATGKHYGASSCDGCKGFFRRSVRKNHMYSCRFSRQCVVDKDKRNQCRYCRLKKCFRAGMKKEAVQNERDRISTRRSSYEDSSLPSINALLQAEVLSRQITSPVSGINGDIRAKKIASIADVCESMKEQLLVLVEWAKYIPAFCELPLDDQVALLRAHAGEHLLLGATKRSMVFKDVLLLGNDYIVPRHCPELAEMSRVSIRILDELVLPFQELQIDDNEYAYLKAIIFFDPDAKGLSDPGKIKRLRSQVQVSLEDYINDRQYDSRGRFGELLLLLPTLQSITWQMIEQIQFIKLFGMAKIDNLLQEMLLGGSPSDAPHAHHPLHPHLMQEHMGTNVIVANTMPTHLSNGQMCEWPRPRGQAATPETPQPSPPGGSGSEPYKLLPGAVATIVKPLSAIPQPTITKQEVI
Procedure, shortened: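 Using HepG2 liver cells transfected with GAL4-UAS reporter units, chemical-induced mRNA increases were assessed after 24 hours. Fluorescent RT-PCR fragments were separated by capillary electrophoresis and compared with DMSO negative controls.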

[10] = ATG_M_06_TRANS: Attagene TRANS-FACTORIAL HepG2 Assay for M06 Transcription Factor (Internal Marker) (AID 2282983); conditions: HepG2 Attagene TRANS M06 internal marker reporter
Procedure, shortened: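 Multi-reporter-transfected HepG2, 24 h treatment; reporter transcripts quantified via RT-PCR, primer-extension labelling and CE. DMSO-normalized gain-of-signal fit.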

[11] = ATG_M_32_TRANS: Attagene TRANS-FACTORIAL HepG2 Assay for M32 Transcription Factor (Internal Marker) (AID 2282984); conditions: HepG2 Attagene TRANS M32 internal marker reporter
Procedure, shortened: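 Fluorescence-detected mRNA induction, HepG2 liver cells, 24 h after dosing. Multiple GAL4-UAS reporter units introduced by transient transfection; background-control endpoint analysed for gain of signal against DMSO.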

[12] = target: Nuclear receptor subfamily 4 group A member 2 (Homo sapiens) (UniProt P43354); experiment: ATG_NURR1_TRANS: Attagene TRANS-FACTORIAL HepG2 Assay for human Nuclear Receptor Related Protein 1 (NURR1) (AID 2282985); conditions: HepG2 Attagene TRANS reporter, mRNA readout
Sequence of Nuclear receptor subfamily 4 group A member 2 (Homo sapiens) (P43354 whole entry, looked up, the tested form may be a part): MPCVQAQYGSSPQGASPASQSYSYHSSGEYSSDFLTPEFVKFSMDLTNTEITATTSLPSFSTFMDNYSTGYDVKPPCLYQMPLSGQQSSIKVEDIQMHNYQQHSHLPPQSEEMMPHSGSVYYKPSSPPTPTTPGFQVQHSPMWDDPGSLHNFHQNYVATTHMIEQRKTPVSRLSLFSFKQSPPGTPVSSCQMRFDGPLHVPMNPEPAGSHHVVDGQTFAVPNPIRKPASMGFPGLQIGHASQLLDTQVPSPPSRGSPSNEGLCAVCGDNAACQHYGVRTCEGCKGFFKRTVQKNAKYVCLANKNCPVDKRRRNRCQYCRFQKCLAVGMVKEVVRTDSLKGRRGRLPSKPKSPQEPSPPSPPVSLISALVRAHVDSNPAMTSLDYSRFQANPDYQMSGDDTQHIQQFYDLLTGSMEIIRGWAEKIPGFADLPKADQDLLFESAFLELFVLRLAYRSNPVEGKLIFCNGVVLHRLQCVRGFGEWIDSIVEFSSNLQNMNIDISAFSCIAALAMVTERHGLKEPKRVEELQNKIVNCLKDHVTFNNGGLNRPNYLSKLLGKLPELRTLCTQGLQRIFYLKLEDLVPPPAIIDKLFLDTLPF
Procedure, shortened: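 Chimeric NR-Gal4 proteins were expressed in human HepG2 cells bearing GAL4-UAS reporter units, and induced reporter mRNA was quantified 24 h post-dosing by RT-PCR and capillary electrophoresis.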

[13] = target: Transcriptional activator Myb (Homo sapiens) (UniProt P10242); experiment: ATG_Myb_CIS: Attagene CIS-FACTORIAL HepG2 Assay for human Myeloblastosis (Myb) Proto-Oncogene Transcription Factor (AID 2282986; active = hit-call score of the fitted dose curve at least 0.9, where 1 is the maximum; inactive = score below 0.9); conditions: HepG2 Attagene CIS-FACTORIAL Myb reporter transcription; actives raise or lower the signal
Sequence of Transcriptional activator Myb (Homo sapiens) (P10242 whole entry, looked up): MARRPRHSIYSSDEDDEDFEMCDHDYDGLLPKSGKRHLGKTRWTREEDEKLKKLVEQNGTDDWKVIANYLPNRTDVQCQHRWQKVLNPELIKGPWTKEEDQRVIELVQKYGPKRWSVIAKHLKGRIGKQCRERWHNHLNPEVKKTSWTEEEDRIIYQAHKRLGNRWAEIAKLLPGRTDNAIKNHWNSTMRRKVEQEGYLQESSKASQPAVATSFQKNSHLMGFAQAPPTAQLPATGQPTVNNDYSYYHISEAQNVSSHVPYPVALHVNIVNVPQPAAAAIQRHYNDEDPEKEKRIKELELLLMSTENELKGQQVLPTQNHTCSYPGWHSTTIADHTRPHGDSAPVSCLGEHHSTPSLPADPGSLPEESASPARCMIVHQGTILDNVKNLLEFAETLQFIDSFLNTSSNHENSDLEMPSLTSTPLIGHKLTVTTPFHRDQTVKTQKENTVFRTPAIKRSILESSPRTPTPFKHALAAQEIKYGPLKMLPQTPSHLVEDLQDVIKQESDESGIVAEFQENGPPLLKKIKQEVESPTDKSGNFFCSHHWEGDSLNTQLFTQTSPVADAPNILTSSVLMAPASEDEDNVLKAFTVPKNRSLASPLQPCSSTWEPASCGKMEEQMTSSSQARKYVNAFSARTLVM
Procedure, shortened: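 Reporter mRNA is quantified by RT-PCR and capillary electrophoresis 24 h after dosing HepG2 cells transfected with cis-regulated reporter units, which track endogenous transcription factor activity. Gain and loss of signal are fitted versus DMSO baseline.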

[14] = target: Nuclear respiratory factor 1 (Homo sapiens) (UniProt Q16656); experiment: ATG_NRF1_CIS: Attagene CIS-FACTORIAL HepG2 Assay for human Nuclear Respiratory Factor 1 (NRF1) Orphan Gene (AID 2282987; active = hit-call score of the fitted dose curve at least 0.9, where 1 is the maximum; inactive = score below 0.9); conditions: HepG2 NRF1 cis-element reporter, Attagene multiplex; actives raise or lower the signal
Sequence of Nuclear respiratory factor 1 (Homo sapiens) (Q16656 whole entry, looked up): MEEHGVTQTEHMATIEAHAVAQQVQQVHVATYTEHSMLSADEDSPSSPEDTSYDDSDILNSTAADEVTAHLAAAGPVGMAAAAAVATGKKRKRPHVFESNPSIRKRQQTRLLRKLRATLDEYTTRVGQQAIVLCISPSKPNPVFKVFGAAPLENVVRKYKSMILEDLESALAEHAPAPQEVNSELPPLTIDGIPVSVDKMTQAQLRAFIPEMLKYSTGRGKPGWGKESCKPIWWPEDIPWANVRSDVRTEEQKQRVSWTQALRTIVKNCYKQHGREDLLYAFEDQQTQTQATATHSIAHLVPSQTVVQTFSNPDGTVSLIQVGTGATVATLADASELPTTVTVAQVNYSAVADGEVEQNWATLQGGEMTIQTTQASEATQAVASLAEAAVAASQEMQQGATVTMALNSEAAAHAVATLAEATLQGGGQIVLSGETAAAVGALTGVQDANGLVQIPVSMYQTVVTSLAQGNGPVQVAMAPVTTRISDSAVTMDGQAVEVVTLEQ
Procedure, shortened: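 Endogenous NRF1-driven reporter transcription in transfected HepG2 cells after 24 h treatment. Readout: RT-PCR products, 6-FAM labelled and resolved by capillary electrophoresis; changes fitted both directions relative to DMSO.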

[15] = target: Estrogen-related receptor gamma (Homo sapiens) (UniProt P62508); experiment: ATG_ERRg_TRANS: Attagene TRANS-FACTORIAL HepG2 Assay for human Estrogen-Related Receptor gamma (ERRg) (AID 2282977); conditions: HepG2 Attagene TRANS reporter, ERRg transactivation;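 note: hits increase reporter signal over DMSO so potencies reflect activators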
Procedure, shortened: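 Readout: fluorescent reporter-mRNA fragments resolved by capillary electrophoresis after RT-PCR and HpaI cut. Cells: transiently transfected HepG2 carrying GAL4-UAS reporters driven by exogenous NR-Gal4 chimeras, dosed 24 h. Activity fitted upward relative to DMSO baseline.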

[16] = ATG_GAL4_TRANS: Attagene TRANS-FACTORIAL HepG2 Assay for GAL4 (Internal Marker) (AID 2282976); conditions: HepG2 Attagene TRANS GAL4 internal marker reporter
Procedure, shortened: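 Liver HepG2 line bearing multiplexed GAL4-UAS reporter constructs; 24 h chemical treatment. Transcripts were quantified as fluorescent fragments on capillary electrophoresis after RT-PCR and HpaI cut, with activity fitted upward from DMSO.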

[17] = target: Nuclear receptor subfamily 1 group I member 3 (Homo sapiens) (UniProt Q14994); experiment: ATG_CAR_TRANS: Attagene TRANS-FACTORIAL HepG2 Assay for human Constitutive Androstane Receptor (CAR) (AID 2282969); conditions: HepG2 Attagene TRANS-FACTORIAL CAR reporter;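 note: activators raise reporter mRNA above DMSO so AC50 marks induction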
Sequence of Nuclear receptor subfamily 1 group I member 3 (Homo sapiens) (Q14994 whole entry, looked up, the tested form may be a part): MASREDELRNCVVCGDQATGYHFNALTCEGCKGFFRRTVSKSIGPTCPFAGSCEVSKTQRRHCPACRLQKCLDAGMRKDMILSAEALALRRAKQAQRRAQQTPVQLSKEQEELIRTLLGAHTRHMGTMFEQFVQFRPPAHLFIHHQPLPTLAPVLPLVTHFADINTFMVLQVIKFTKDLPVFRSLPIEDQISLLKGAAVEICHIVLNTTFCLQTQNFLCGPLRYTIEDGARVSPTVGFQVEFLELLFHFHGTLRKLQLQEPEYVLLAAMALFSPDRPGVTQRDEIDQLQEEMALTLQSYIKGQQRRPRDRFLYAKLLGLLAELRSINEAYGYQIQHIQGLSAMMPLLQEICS
Procedure, shortened: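 Steps: transient transfection of HepG2 with multiple GAL4-UAS reporter units; 24 h compound incubation; RNA isolation, RT-PCR, 6-FAM primer extension, HpaI digest; capillary electrophoresis. Gain-of-signal relative to DMSO negative control.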

[18] = target: Steroid hormone receptor ERR1 (Homo sapiens) (UniProt P11474); experiment: ATG_ERRa_TRANS: Attagene TRANS-FACTORIAL HepG2 Assay for human Estrogen-Related Receptor alpha (ERRa) (AID 2282971); conditions: HepG2 Attagene TRANS reporter, ERRa transactivation
Procedure, shortened: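 Signal gain relative to DMSO for an ERRa-Gal4 chimeric receptor, read as reporter mRNA by RT-PCR/capillary electrophoresis. Human HepG2 liver cells, transient multiplex reporter transfection, 24 h chemical exposure.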

[19] = ATG_M_19_TRANS: Attagene TRANS-FACTORIAL HepG2 Assay for M19 Transcription Factor (Internal Marker) (AID 2282974); conditions: HepG2 Attagene TRANS-FACTORIAL M19 internal marker reporter
Procedure, shortened: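 Background-control readout: after 24 h chemical exposure of transfected HepG2 carrying GAL4-driven reporter units, RNA was reverse-transcribed, amplified, fluorescently labeled and sized by capillary electrophoresis; gain-of-signal fit against DMSO.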

Measured: AC50

CCC(Cl)C(Cl)C(Cl)CC(Cl)C(Cl)C(C)Cl (stereo not drawn)
active: [2] 64.6 µM | [3] 3.17 µM | [6] 11 µM
not listed: [15] | [16] | [17] | [18] | [19]
inactive: all other assays above

C=C1C[C@]23C[C@@]1(O)CC[C@H]2[C@@]12C=C[C@H](O)[C@@](C)(C(=O)O1)[C@H]2[C@@H]3C(=O)O
not listed: [6] | [8] | [11] | [12] | [16] | [17] | [18] | [19]
inactive: all other assays above

CN(C)C(=O)Nc1ccc(Oc2ccc(Cl)cc2)cc1
not listed: [6] | [7] | [9] | [15] | [16] | [17] | [18] | [19]
inactive: all other assays above

CC1CCC(C(C)C)C(O)C1 (stereo not drawn)
not listed: [5] | [9] | [11] | [15] | [17] | [18] | [19]
inactive: all other assays above

CCCCSCCCC
inactive: [1] | [2] | [17] | [4] | [16] | [7] | [10] | [11] | [13] | [14]

Nc1ccccc1[N+](=O)[O-]
not listed: [3] | [7] | [9] | [15] | [16] | [17]
inactive: all other assays above

CC/C=C\CC/C=C/CO
not listed: [3] | [5] | [9] | [18]
inactive: all other assays above

CCCCCCC(C)(C)S
not listed: [3] | [6] | [9] | [15] | [18] | [19]
inactive: all other assays above

O=C1OC(=O)c2c(Cl)c(Cl)c(Cl)c(Cl)c21
not listed: [3] | [5] | [7] | [10] | [15]
inactive: all other assays above

Clc1ccc(C(c2ccccc2Cl)C(Cl)Cl)cc1 (stereo not drawn)
inactive: [2] | [4] | [19] | [16] | [5] | [6] | [10] | [11] | [13]
active: [1] 23.7 µM | [14] 44.2 µM

Nc1ccn([C@H]2CS[C@@H](CO)O2)c(=O)n1
not listed: [3] | [6] | [7] | [11] | [12] | [15] | [16] | [18]
inactive: all other assays above

C/C=C(\C)C(=O)OCCc1ccccc1
not listed: [3] | [6] | [8] | [11] | [15] | [16] | [18]
inactive: all other assays above

C=C(C#N)C(=O)OCC
inactive: [1] | [2] | [4] | [19] | [7] | [8] | [10] | [11] | [13] | [14]

CCc1ccc(O)c(OC)c1
inactive: [1] | [2] | [17] | [4] | [19] | [7] | [10] | [12] | [13] | [14]

CC(CN=Cc1ccccc1O)N=Cc1ccccc1O (stereo not drawn)
active: [1] 25.9 µM | [14] 55.3 µM
not listed: [3] | [6] | [9] | [15] | [16] | [18] | [19]
inactive: all other assays above

CC(Oc1cc(Cl)ccc1Cl)C(=O)O (stereo not drawn)
not listed: [3] | [5] | [6] | [9] | [10] | [11] | [15] | [18]
inactive: all other assays above

CCCCCC(C=O)=Cc1ccccc1
inactive: [1] | [2] | [4] | [19] | [16] | [6] | [10] | [11] | [13]

C[N+](C)(C)CCCCCC[N+](C)(C)C
inactive: [1] | [2] | [4] | [19] | [16] | [9] | [10] | [12] | [13] | [14]

CC(=O)CC(=O)Nc1ccc(C)cc1C
not listed: [3] | [5] | [7] | [12] | [15] | [17] | [18]
inactive: all other assays above

CC1=CC[C@@]23C[C@@H]1C(C)(C)[C@@H]2CC[C@H]3C
not listed: [3] | [6] | [7] | [9] | [15] | [16] | [18] | [19]
inactive: all other assays above

CC[N+](C)(CC)CC
not listed: [3] | [7] | [8] | [11] | [12] | [15] | [17] | [18]
inactive: all other assays above

CCCCCCOCCOCCO
inactive: [1] | [2] | [4] | [19] | [8] | [9] | [10] | [11] | [13] | [14]

CCO/C=C1\N=C(c2ccccc2)OC1=O
inactive: [1] | [2] | [4] | [19] | [5] | [8] | [9] | [12] | [13] | [14]
